Assay results published in PubChem BioAssay (NCATS).
Active and inactive are the calls of the source. Calls follow the shape of the dose curve; as a rule, active = well fitted activation curve with a large enough effect; inconclusive = small, poorly fitted or top-dose-only effect; inactive = flat fitted curve, though single readings scatter.

test: Confirmation and Secondary Assay for Modulators of Hemoglobin Beta Chain Splicing at IVS2 705 locus (AID 930); conditions: HeLa EGFP-705 splicing reporter, GFP fluorescence, 48 h; series mostly up to 46.1 µM; activation: at the top concentration; also: % of control where 0% means no effect
Description: NIH Chemical Genomics Center [NCGC] NIH Molecular Libraries Screening Centers Network [MLSCN] MLSCN Grant: 1 X01 MH080684-01 PI Name: Dr. Ryszard Kole NCGC Assay Overview: Modulation of Alternative Splicing as Therapy Abnormal splicing is associated with a number of diseases, including cancer and genetic diseases such as cystic fibrosis, muscular dystrophy and beta-thalassemia. Alteration of disease associated splicing patterns provides a promising target for treatment. […] Mutations in the second intron of the b-globin gene at positions 654 or 705 are clinically relevant and cause mis-splicing which results in an out of frame gene product. […] EGFP-705 HeLa Cells as screen system. HeLa cell lines were stably transfected with a construct in which the EGFP (enhanced green fluorescent protein) cDNA was interrupted by the second intron of the beta-globin gene (IVS2-705). The ISV2 intron contains mutations which cause mis-splicing of EGFP and premature termination of EGFP which results in a nonfluorescent protein product. […] Expression of the transgene was driven by the CMV promoter. We concluded that a low molecular weight compound, which restored correct splicing of intron 2 would also generate functional EGFP protein, resulting in a fluorescent signal. Thus, the HeLa cells that express the EGFP-705 construct can be used for validation of splice site specificity of compounds identified in primary screening of the ISV2 654 construct.
NCGC Assay Protocol Summary: Confirmatory Screening. Freshly thawed HeLa EGFP-705 cells were seeded in 5 ul of optimem media (Invitrogen) containing 2 % fetal calf serum (Hyclone) and 1x penicillin/streptomycin (Invitrogen) at a concentration of 500 cells per well in 1536-well plates. Cells were incubated overnight at 37C in 5% CO2. The next day, cells were treated with DMSO, 500 nM antisense ISV2 654 PNA control oligo, or library compound and allowed to grow at 37C in 5% CO2 for 2 days. The PNA oligo blocked the mutation site in the intron and allowed proper (wild type) splicing to occur, resulting in full length EGFP expression and also allowed for optimization of the assay parameters. Plates were read in the Acumen Explorer (TTP Labtech) using 488 nm laser excitation and 500-520 nm emission PMT filter in a 1 x 8 uM capture mode. Fluorescnet objects ranging in size from 5 to 250 uM were measured and the total peak GFP intensity for each well was used for data analysis. Keywords: Thalassemia, beta-thalassemia, beta-globin, EGFP, ISV2 654, ISV2 705, SSO, PNA, antisense, splicing, MLSMR, MLSCN, NIH Roadmap, qHTS, NCGC

Row | Structure (SMILES) | activation | Potency
1 | COC(=O)COc1ccc(Cl)cc1Cl | -0.0252% [at 38.3 µM] (inactive) | 
2 | CC1(C)C(O)CC(O)[C@]2(C)C1CC(O)[C@]1(C)C2CC[C@@]2(C)C(c3ccoc3)OC(=O)C3O[C@]312 (stereo not given in full) | 2.6% (inactive) | 
3 | COC1C(O)C(OC2CC[C@]3(C=O)C4C(OC(C)=O)C[C@@]5(C)C(C6=CC(=O)OC6)CC[C@]5(O)C4CC[C@]3(O)C2)OC(C)C1OC(C)=O (stereo not given in full) | -1.19% (inactive) | 
4 | COC[C@]12CN(C=O)C3C4C(OC)C1[C@@]3(C1CC3(O)C(OC)C(O)C4(OC(C)=O)C1C3OC(=O)c1ccccc1)[C@@H](OC)CC2O (stereo not given in full) | 1.02% [at 38.3 µM] (inactive) | 
5 | CNC(C)C(O)c1ccccc1 (stereo not given) | -1.12% (inactive) | 
6 | CC(=O)OC1CC(OC(C)=O)[C@]2(C)C(CC(OC(C)=O)[C@]3(C)C2CC[C@@]2(C)C(c4ccoc4)C(=O)C4O[C@]432)C1(C)C (stereo not given in full) | -0.345% (inactive) | 
7 | C=C1C2CCC3[C@@](CC[C@@H]4C(C(=O)O)CC(OC5OC(CO)C(OS(=O)(=O)O)C(OS(=O)(=O)O)C5OC(=O)CC(C)C)C[C@]34C)(C2)C1O (stereo not given in full) | -0.303% (inactive) | 
8 | CNC(C)[C@H](O)c1ccccc1 (stereo not given in full) | 1.26% (inactive) | 
9 | COc1cc2c(cc1OC)[C@@H]1C(=O)c3ccc(O)c(CC=C(C)C)c3OC1CO2 (stereo not given in full) | 0.795% (inactive) | 
10 | O=C(O)CNCP(=O)(O)O | 1.08% [at 38.3 µM] (inactive) | 
11 | CC(C)c1ccc2c(c1O)CCC1C3=C(CC[C@]21C)C(=O)OC3 (stereo not given in full) | -0.417% [at 38.3 µM] (inactive) | 
12 | CCOCN(C(=O)CCl)c1c(C)cccc1CC | 0.753% [at 38.3 µM] (inactive) | 
13 | O=c1ccc2cc(O[C@H]3OC(CO)C(O)C(O)C3O)c(O)cc2o1 (stereo not given in full) |  | inactive
14 | COc1ccc2c(c1)[C@@]13CCCCC1[C@@H](C2)N(C)CC3 (stereo not given in full) | 5.03% (inactive) | 
15 | C[C@@]12CCC3C(CCC4=CC(=O)CC[C@]43C)C1CCC2O (stereo not given in full) | -0.87% [at 38.3 µM] (inactive) | 
16 | C#CCOS(=O)OC1CCCCC1Oc1ccc(C(C)(C)C)cc1 (stereo not given) | 1.44% [at 38.3 µM] (inactive) | 
17 | CC(=O)OC1CC[C@]2(C)C(CCC3C2CC[C@]2(C)C(C4=CC(=O)OC4)C(OC(C)=O)CC32O)C1 (stereo not given in full) | 1.22% (inactive) | 
18 | CC1C(=O)OC2C1CC[C@@]1(C)C=CC(=O)[C@@]3(C)O[C@@]213 (stereo not given in full) | -0.515% (inactive) | 
19 | O=C1NC(=O)C(=O)C(=O)N1 | 0.346% [at 38.3 µM] (inactive) | 
20 | CC(C)CC(CN)CC(=O)O (stereo not given) | 0.403% (inactive) | 

Row | Structure (SMILES) | activation | Potency
21 | C[C@@]12CC(c3ccoc3)OC(=O)C1CC[C@@]1(C)C2C2C=C[C@@]1(O)C(=O)O2 (stereo not given in full) | -0.176% [at 38.3 µM] (inactive) | 
22 | CC(=O)OC1CC2C(C)(C)C(O)C=C[C@@]2(C)C2CC[C@]3(C)C(=CC(=O)OC3c3ccoc3)[C@]12C (stereo not given in full) | 0.923% (inactive) | 
23 | CCN1C[C@]2(COC)C(O)C[C@H](OC)[C@@]34C5C[C@]6(O)C(OC)C(O)[C@](OC(C)=O)(C5C6OC(=O)c5ccccc5)C(C(OC)C23)C14 (stereo not given in full) | 1.8% (inactive) | 
24 | COc1cc2c(cc1O)CCNC2C (stereo not given) | -0.701% (inactive) | 
25 | C=CCc1ccc(OC)cc1 | 2.54% (inactive) | 
26 | O=C(O)c1nn(Cc2ccc(Cl)c(Cl)c2)c2ccccc12 | 0.405% [at 38.3 µM] (inactive) | 
27 | N#C/C(=C\c1ccc(O)cc1)C(=O)O | 1.77% [at 38.3 µM] (inactive) | 
28 | CC1(C)N([O-])[N+](=O)C1(C)Br (stereo not given) | 0.987% (inactive) | 
29 | COc1cc2c(cc1O)CC1c3c(cc(O)c(OC)c3-2)CCN1C (stereo not given) | -0.165% [at 38.3 µM] (inactive) | 
30 | CCC(C)C(=O)O[C@@H]1C[C@@]2(C)C(c3ccoc3)OC(=O)CC23OC2(C)O[C@@]14[C@@]1(C)C(CC(=O)OC)C5(C)CC1(O)C(O)(C5OC(=O)C1(C)OC1C)C(OC(C)=O)[C@@]34O2 (stereo not given in full) | -1.69% (inactive) | 
31 | CC1O[C@@H](OC2CC(O)[C@@]3(CO)C4C(O)C[C@@]5(C)C(C6=CC(=O)OC6)CC[C@]5(O)C4CC[C@]3(O)C2)C(O)C(O)C1O (stereo not given in full) | 0.635% (inactive) | 
32 | CC1(C)C(=O)C=C[C@@]2(C)C1=C(O)C(=O)[C@@]1(C)C2CC[C@@]2(C)C(c3ccoc3)C[C@H]3O[C@@]321 (stereo not given in full) | -0.637% (inactive) | 
33 | Oc1ccc2c3c1OC1C(O)CC[C@]4(O)C(C2)N(CC2CCC2)CC[C@]314 (stereo not given in full) | 2.72% (inactive) | 
34 | CC([C@H](O)c1ccccc1)N(C)C (stereo not given in full) | 0.549% [at 38.3 µM] (inactive) | 
35 | ClC1=C(Cl)C2(Cl)C3C4C=CC(C4)C3C1(Cl)C2(Cl)Cl (stereo not given) | -0.0783% [at 38.3 µM] (inactive) | 
36 | C=C(C)C1CNC(C(=O)O)C1CC(=O)O (stereo not given) | 0.205% (inactive) | 
37 | CC(=O)OC1C(=O)[C@]2(C)C(O)CC3OC[C@]3(OC(C)=O)C2[C@@H](OC(=O)c2ccccc2)[C@]2(O)CC(O)C(C)=C1C2(C)C (stereo not given in full) | 0.741% [at 38.3 µM] (inactive) | 
38 | COC1=CC2C3Cc4ccc(OC)c(O)c4[C@]2(CCN3C)CC1=O (stereo not given in full) | -1.53% (inactive) | 
39 | c1ccc2c(c1)[nH]c1cnccc12 | 0.787% [at 38.3 µM] (inactive) | 
40 | Cc1ccccc1-c1cncnc1NCCc1cnc[nH]1 | 0.548% [at 38.3 µM] (inactive) | 
